The record followed here is PubChem BioAssay AID1347076 (National Center for Advancing Translational Sciences (NCATS), 2019).

Out of some 400,000 compounds screened, about 13,000 (3.2%) were called active. Entries that show only a call come without a potency. Inconclusive results (about 18%) are left out. The sample holds actives, similar compounds and a random draw of the others, so the mix is not that of the screen. The call rests on the fitted dose curve; in most records, active means well fitted cell-killing curve with a large enough effect; inconclusive means small, poorly fitted or top-dose-only effect, or effect the other way; inactive means flat fitted curve, though single readings scatter.
Potency means the concentration at half of the fitted maximal effect.

The experiment can be described thus: qHTS assay for MDR1-selective chemotherapeutics: Primary screen using the drug-selected MDR subline cells KB-V1. Further: nearly all actives have a fitted effect of over 60% in size. Particulars: KB-V1 MDR cells viability, CellTiter-Glo, 72 h; series mostly up to 46.1 µM. In short, it runs like this:
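KB-V1, DMEM (no phenol red) + 10% FBS; cpd pin-transferred, titration series; 72 h, 37 degrees C; CellTiter-Glo, luminescence. Data normalized, curve-fit.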
Background: In qHTS, concentration-response curves come from the screen itself.
Regarding `N#CCCN(C(=S)Nc1ccc(Cl)c(Cl)c1)C1CCCCC1`, the Potency entry was “inactive”. Consider `Cn1c(=O)c2cc(NC(=O)NCCc3cccs3)ccc2n1Cc1cccc(C(F)(F)F)c1`, for which the Potency entry was “inactive”.

For the molecule `CCC1CCCCN1CCNS(=O)(=O)c1ccc2c(c1)CCN2C(C)=O` (configuration not stated), the Potency entry was “inactive”. With `COc1ccc(-c2cnc3c(c2)C(=O)N([C@H](C)CO)C[C@@H](C)[C@H](CN(C)Cc2ccccc2)O3)cc1`, the Potency entry is “inactive”. In the case of `COc1ccc(CC(N)c2csc(NC(=O)Cc3ccccc3)n2)cc1` (configuration not stated), the Potency result is “inactive”. For `CCOc1cc(/C=N/NC(=O)c2ccncc2)cc(Br)c1O`, the Potency entry is “inactive”.

Turning to `Cn1c(CCN2CCCCCC2)nc2cc(NC(=O)Nc3ccccc3)ccc21`, the Potency result was “inactive”. Consider `O=C(NNC(=O)C1CCN(c2ncccn2)CC1)c1ccccc1`, for which the Potency result is “inactive”. For the molecule `CC(=O)c1ccc(NC(=O)CCc2nc(-c3ccc(C)cc3)no2)cc1`, the Potency entry was “inactive”. The same measure for `Cc1ccc(-c2noc(CSc3nnc(-c4cccs4)n3C)n2)cc1`: 13 µM (active); for `Cc1cc(C(=O)CCC(=O)NNC(=O)c2ccccc2O)c(C)s1`: “inactive”. Take `COc1ccc(N)cc1NC(=O)CN1CCOCC1`: the Potency entry was “inactive”. As for `Nc1cc(C(=O)N2CCN(c3ccccc3Cl)CC2)ccc1N1CC2CC(C1)c1cccc(=O)n1C2` (configuration not stated), the Potency entry is “inactive”. Consider `Cc1cccc(OCC(=O)NCC(=O)N/N=C/c2ccc(N(C)C)cc2)c1`, for which the Potency result was “inactive”. Next, `O=C(O)C1CCCCC1C(=O)Nc1ccc(Cl)cc1` (configuration not stated): “inactive”. Turning to `O=C(NCc1ccc(Cl)cc1)NCc1ccc(Cl)cc1`, the Potency result is “inactive”. In the case of `COC(=O)c1c(NC(=O)c2ccc(Cl)c(Cl)c2)sc2c1CCCC2`, the Potency entry was “inactive”. Take `Cc1ccc(OCC(=O)Nc2ccccc2C(=O)NC2CC2)cc1C`: the Potency result was “inactive”.

`CCOC(=O)N1CCN(C(=O)CN(c2ccc(C)c(C)c2)S(=O)(=O)c2ccccc2)CC1`: the Potency is 1.16 µM (active). Regarding `CCN1CC(CN(C)Cc2nc(-c3ccc(Cl)cc3)no2)CC1=O` (configuration not stated), the Potency was 16.4 µM (active). Take `Cc1ccc(C(=O)OCc2nc(N)nc(Nc3ccccc3C)n2)cc1`: the Potency entry is “inactive”. Turning to `CCOC(=O)N1CCN(C(=O)c2ccccc2N(Cc2ccccc2)S(=O)(=O)c2ccc(OC)cc2)CC1`, the Potency was 20.6 µM (active). `COc1ccc(C2NC(=O)c3ccccc3N2)cc1` (configuration not stated): the Potency entry was “inactive”. For the molecule `COc1cc(Br)cc2cc(S(=O)(=O)c3ccccc3)c(=O)oc12`, the Potency result was “inactive”. Turning to `Cc1cccc(N2CCN(Cc3c(C)n(C)n(-c4ccccc4)c3=O)CC2)c1C`, the Potency is 18.4 µM (active). For `Cc1cc(C)c2nc3nc(C)cc(C)c3c(N)c2c1`, the Potency was 18.4 µM (active). The same measure for `CN(C)CCNC(=O)c1cccc(-c2cnc3c(NC=O)cc(-c4cccc(C(F)(F)F)c4)cn23)c1`: 14.6 µM (active); for `COc1c(Cl)cc(Cl)cc1C(=O)Nc1cccc2cccnc12`: “inactive”; for `CCCc1nc2ccccc2c(=O)n1/N=C/c1ccc(O)c(O)c1`: “inactive”. As for `COc1cc2[nH]c(C)c(CCN3CCN(c4ccccc4)CC3)c2cc1OC`, the Potency result was “inactive”.

As for `Cc1cccc(N2CCN(c3ccc(C(=O)O)cc3NC(=O)c3ccccc3F)CC2C)c1` (configuration not stated), the Potency result was “inactive”.

In the case of `C=CCNC(=O)CSc1nc2scc(-c3ccco3)c2c(=O)n1CC=C`, the Potency result was “inactive”. Next, `O=C(NNS(=O)(=O)c1ccc(Cl)cc1)C1CCN(Cc2ccccc2)CC1`: “inactive”; `O=c1c([N+](=O)[O-])cc(C(F)(F)F)cn1Cc1cccc(Cl)c1`: 18.4 µM (active). Next, `Cc1cccc(-n2c(=O)c3c(C)c(C)sc3n(CC(N)=O)c2=O)c1`: “inactive”; `Cc1ccc(CCNC(=O)CN2C(=O)CSc3ccc(S(=O)(=O)N4CCOCC4)cc32)cc1`: “inactive”. `COc1ccc(C(C)(NC(C)=O)c2nc(-c3ccc(S(C)(=O)=O)cc3)cs2)cc1` (configuration not stated): the Potency entry is “inactive”. Take `O=C1c2ccccc2C(=O)N1CCCc1nc(-c2ccccc2)no1`: the Potency is 18.4 µM (active). Regarding `Cc1cccc2cc(CN(Cc3cccs3)C(c3nnnn3C3CCCC3)C(C)C)c(=O)[nH]c12` (configuration not stated), the Potency result was “inactive”. On to `COc1ccc(S(=O)(=O)N2CCC(C(=O)NCCC(=O)NCCc3cccc(F)c3)CC2)cc1`, for which the Potency entry was “inactive”. Regarding `CCc1nc2ccc(C(=O)Nc3cc(-c4ccccc4)ccc3OC)cn2c1N(CC)CC(=O)N(C)C`, the Potency entry was “inactive”.

On to `C=CCc1ccc(OCCOc2cccc(/C=N/n3cnnc3)c2)c(OC)c1`, for which the Potency result was “inactive”. As for `O=S1(=O)CC(N2CCSCC2)CN1Cc1cn(Cc2cccc(Cl)c2)nn1` (configuration not stated), the Potency result is “inactive”.

On to `CCOC(=O)c1c(C)[nH]c(C(=O)OCC(=O)N2CCCC2=O)c1C`, for which the Potency result is “inactive”. Turning to `COc1ccc(OC)c(C(=O)c2coc3ccc(O)c(CN4CCOCC4)c23)c1`, the Potency was 7.31 µM (active).

Turning to `CCc1cccc(CC)c1N1C(=O)CC(Sc2ccccc2N)C1=O` (configuration not stated), the Potency is 6.51 µM (active). For `O=C(OCC(=O)N1CCCCCC1)c1cccc(Cl)c1Cl`, the Potency entry was “inactive”. For `O=C(COc1ccc(S(=O)(=O)N2CCCC2)cc1[N+](=O)[O-])N1CCCCC1`, the Potency entry is “inactive”. Next, `CC1(C(=O)NS(=O)(=O)Cc2cccc(Cl)c2)CCN1C(=O)Cc1ccccc1` (configuration not stated): “inactive”; `CCCSc1nc(NCc2ccco2)c2c3c(sc2n1)COC(C)(CC)C3` (configuration not stated): 16.4 µM (active). As for `CCOc1cc(-c2nnc(SCC(=O)NC3CCCCC3)nc2-c2ccc(OC)c(OCC)c2)ccc1OC`, the Potency entry is “inactive”.

For `COc1cc2ccccc2cc1C(=O)Nc1ccc(NC(=O)c2cccs2)cc1`, the Potency result was “inactive”. The same measure for `CCN(c1ccccc1)S(=O)(=O)c1ccc(N)cc1`: “inactive”; for `Cc1cccc(N2CCN(S(=O)(=O)c3ccc4[nH]c5c(c4c3)CCCCC5)CC2)c1C`: “inactive”. Take `CCCCCCN1C[C@@H](O)[C@H](n2cc(COC(=O)c3ccccc3)nn2)C[C@@H]1c1ccc(Cl)cc1`: the Potency entry is “inactive”. Next, `Cc1ccc(C)c(NC(=O)CCC(=O)NNC(=O)c2cccs2)c1`: “inactive”; `Cn1c(CCN2CCN(c3ccccn3)CC2)nc2cc(NS(=O)(=O)c3ccc(F)cc3)ccc21`: “inactive”; `C=CCn1c2ccccc2c2nnc(SC(CC)C(=O)Nc3nc(C)c(C(=O)OCC)s3)nc21` (configuration not stated): 2.31 µM (active). The same measure for `CC(=O)c1nn(-c2ccccc2)c(=Nc2ccccc2)cc1C`: “inactive”. As to `CNC(=O)c1ccsc1NC(=O)c1ccc(S(=O)(=O)N2CCc3ccccc32)cc1`, the Potency result is “inactive”. As for `CC1(C(=O)NS(=O)(=O)c2cccc(F)c2)CCN1C(=O)Cc1ccc(Cl)cc1Cl` (configuration not stated), the Potency entry was “inactive”. Turning to `O=C(CSc1nnc(-c2cccs2)n1Cc1ccccc1)N1CCc2ccccc2C1`, the Potency result is “inactive”. Take `Cc1ccccc1S(=O)(=O)N1[C@@H](c2cccc(Cl)c2)C(C(=O)OC(C)(C)C)=CC[C@H]1c1ccc(Cl)cc1`: the Potency entry is “inactive”.

`O=C(O)C(c1ccccc1)N1C(=O)/C(=C\c2ccc(-c3cccc(Cl)c3)o2)SC1=S` (configuration not stated): the Potency entry was “inactive”. Turning to `CCOC(=O)c1c(NC(=O)Cc2coc3ccc(CC)cc23)sc2c1CCC2`, the Potency result is “inactive”. Take `O=C(CN1CCN(S(=O)(=O)c2ccc(F)cc2)CC1)NC1CC1`: the Potency result was “inactive”.

As to `CC(C)NC(=O)C1(C)CCCCCN1C(=O)c1ccc(-c2ccccc2)cc1` (configuration not stated), the Potency entry is “inactive”. Regarding `O=c1c2ccccc2nc(N/N=C/c2ccccc2)n1O`, the Potency entry is “inactive”.

As to `CC(C)Oc1ccc(CCc2nnc(SCC(=O)O)n2-c2ccccc2)cc1`, the Potency entry is “inactive”. For the molecule `O=C(CSc1ncn[nH]1)Nc1nc2c(F)c(F)c(F)cc2s1`, the Potency result is “inactive”.

`Cc1ccc2nc(-c3cccnc3)c(NC3CCCC3)n2c1`: the Potency is 2.59 µM (active). Next, `C[C@@H]1CN([C@H](C)CO)C(=O)CCCn2nncc2CO[C@@H]1CN(C)S(=O)(=O)c1cccc(C#N)c1`: “inactive”; `CN1OC[C@@H]2CN(C(=O)c3ccc(-c4ccccc4)cc3)[C@H](c3ccc(-c4cccc(F)c4)cc3)C[C@@H]21`: “inactive”.

For `Cc1ccccc1-c1nc(SCC(=O)N(C)c2ccccc2)c2c(=O)n(C)c(=O)n(C)c2n1`, the Potency entry is “inactive”. Turning to `CSCCC(NC(N)=O)C(=O)N(C)CC(=O)Nc1ccc(C)cc1` (configuration not stated), the Potency entry is “inactive”. Turning to `O=C(CSc1nc2ccccc2o1)N1CCN(c2ccccc2)CC1`, the Potency entry was “inactive”.

On to `Cc1ccc(S(=O)(=O)NC2CCCCCC2)cc1`, for which the Potency is 20.6 µM (active). With `COc1ccc(/C=C/c2ccnc3ccccc23)cc1OC`, the Potency entry was “inactive”.

`CN(C)C(=O)COC(=O)c1cccc(S(=O)(=O)N2CC3(C)CC2CC(C)(C)C3)c1` (configuration not stated): the Potency result was “inactive”. As to `COc1ccccc1CNC(=O)c1ccc(N(C)S(=O)(=O)c2ccc(C)cc2)cc1`, the Potency entry is “inactive”. The same measure for `CN(CCO)C(=O)c1nc[nH]c1C(=O)N(C)Cc1ccccc1`: “inactive”; for `COc1ccc(-c2csc(-c3c(N)c(C(=O)c4ccc(OC)c(OC)c4)n4ccccc34)n2)cc1`: “inactive”; for `OC[C@@H]1CN(Cc2ccc(F)cc2)C[C@H](n2cnc3c(NC4CCCC4)ncnc32)O1`: “inactive”. Regarding `CC1(C(=O)Nc2cccc(Oc3ccccc3)c2)CCN1Cc1ccccc1Cl` (configuration not stated), the Potency result is “inactive”.

In the case of `CC(=O)Nc1cccc(-c2cc3nc(NCc4cccnc4)n(C)c(=O)c3s2)c1`, the Potency entry is “inactive”.

With `CCc1ccc(NC(=O)c2nn(-c3ccc(C)cc3)c(=O)n(C)c2=O)cc1`, the Potency result was “inactive”.

Regarding `CC1CCN(C(=O)c2ccc(CSc3ccc(Cl)cc3)cc2)CC1`, the Potency was 18.4 µM (active).

On to `CCOC(=O)c1nnn(CC(=O)Nc2cccc(F)c2)c1C(=O)OCC`, for which the Potency result is “inactive”. In the case of `O=C(CCn1c(SCC(=O)c2ccccc2)nc2ccccc2c1=O)NCc1ccc(F)cc1`, the Potency was 7.31 µM (active). `CC(=O)c1cccc(-c2cnc3c(NC=O)cc(-c4ccc(N(C)C)cc4)cn23)c1`: the Potency is 18.4 µM (active). As for `COc1ccc(S(=O)(=O)NC(=O)C2(C)CCN2C(=O)COc2ccc(Cl)cc2)cc1` (configuration not stated), the Potency entry was “inactive”. With `O=C(NCc1ccccc1)C1CCCN(S(=O)(=O)c2cccs2)C1` (configuration not stated), the Potency result is “inactive”. On to `Cc1ccc(S(=O)(=O)N2CCOCC2)cc1C(=O)NCc1ccc(F)cc1`, for which the Potency entry was “inactive”. Regarding `CC(C)Oc1ccc(CCc2n[nH]c(=S)n2Cc2ccccc2)cc1`, the Potency was 16.4 µM (active). Next, `Cc1cccc(C=CC(=O)c2ccc(Cl)cc2)c1`: “inactive”; `COc1ccccc1CC1(C)C(=O)Nc2ccc(OC(F)(F)F)cc21` (configuration not stated): “inactive”; `Cc1ccc(NS(=O)(=O)c2ccc(C(C)(C)C)cc2)cn1`: “inactive”. Regarding `Cc1ccc(NC(=O)CSc2nc(CSc3ccc(C)cc3)cc(=O)[nH]2)cc1`, the Potency entry is “inactive”. `COC(=O)c1c(NC(=O)CN2C(=O)NC(CCc3ccccc3)C2=O)sc2c1CCCCC2` (configuration not stated): the Potency result was “inactive”.

Take `N#CCCC(C#N)(c1cccnc1)N1CCOCC1` (configuration not stated): the Potency result is “inactive”. On to `COc1ccc(C(CCNCc2ccccc2F)c2ccc(F)cc2)cc1` (configuration not stated), for which the Potency is 14.6 µM (active). Next, `C[C@@H]1CN([C@H](C)CO)C(=O)CCCn2nncc2CO[C@@H]1CN(C)C(=O)OCc1ccccc1`: “inactive”.
